Data: PubChem BioAssay (NCATS)
Records with an inconclusive call do not appear. Where a call stands in place of a potency, no number is given. Calls of active or inactive are those of the source. Calls follow the shape of the dose curve; as a rule, active = well fitted curve in the direction sought with a large enough effect; inconclusive = small, poorly fitted or top-dose-only effect, or another doubt; inactive = no such curve, though single readings can be large; an effect the other way counts as inactive or inconclusive.

Tests used:
[1] = molecular target: Glutathione peroxidase 1 (Homo sapiens) (UniProt P07203); assay: Primary qHTS Assay for Inhibitors of Recombinant Selenoprotein Glutathione Peroxidase 1 (GPX1) (AID 1845191); also: nearly all actives have a fitted effect of over 65% in size
Chain of Glutathione peroxidase 1 (Homo sapiens) (P07203 whole entry, looked up): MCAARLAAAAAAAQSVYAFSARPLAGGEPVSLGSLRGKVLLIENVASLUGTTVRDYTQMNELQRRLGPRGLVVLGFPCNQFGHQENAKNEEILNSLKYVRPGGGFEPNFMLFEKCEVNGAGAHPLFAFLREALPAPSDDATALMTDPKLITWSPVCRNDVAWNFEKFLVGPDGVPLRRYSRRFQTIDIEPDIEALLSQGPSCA
Procedure, shortened: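 NADPH consumption tracked by fluorescence at 340/450 nm between t=0 and t=15 min, room temperature. Final mix: 10 nM GPX1, 100 nM glutathione reductase, 1 mM GSH, 0.5 mM NADPH, 0.5 mM cumene hydroperoxide, 0.01% BSA; 30 min compound–enzyme preincubation.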

[2] = molecular target: Phospholipid hydroperoxide glutathione peroxidase GPX4 (Homo sapiens) (UniProt P36969); assay: Primary qHTS Assay for Inhibitors of Recombinant Selenoprotein Glutathione Peroxidase 4 (GPX4) (AID 1845192); also: nearly all actives have a fitted effect of over 65% in size
Chain of Phospholipid hydroperoxide glutathione peroxidase GPX4 (Homo sapiens) (P36969 whole entry, looked up): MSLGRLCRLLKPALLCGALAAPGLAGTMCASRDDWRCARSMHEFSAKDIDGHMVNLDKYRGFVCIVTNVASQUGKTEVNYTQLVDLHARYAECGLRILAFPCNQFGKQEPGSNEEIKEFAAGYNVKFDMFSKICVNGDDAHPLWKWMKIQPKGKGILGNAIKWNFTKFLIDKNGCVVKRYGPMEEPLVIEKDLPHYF
Procedure, shortened: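 NADPH consumption followed by fluorescence at 340/450 nm, t=0 and after 15 min at room temperature. Reaction started with cumene hydroperoxide (0.5 mM final) after 30 min compound–GPX4 preincubation; final 200 nM GPX4, 100 nM GR, 1 mM GSH, 0.5 mM NADPH.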

[3] = molecular target: Metallo-beta-lactamase type 2 (Klebsiella pneumoniae) (UniProt C7C422); assay: qHTS to identify inhibitors of the New Delhi Metallo-beta-lactamase (NDM): assay validation screen against the NCATS LOPAC Collection (AID 1794843);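 also: nitrocefin turnover by NDM-1 measured as 485 nm absorbance at plateau; series mostly up to about 38 µM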
Chain of Metallo-beta-lactamase type 2 (Klebsiella pneumoniae) (C7C422 whole entry, looked up): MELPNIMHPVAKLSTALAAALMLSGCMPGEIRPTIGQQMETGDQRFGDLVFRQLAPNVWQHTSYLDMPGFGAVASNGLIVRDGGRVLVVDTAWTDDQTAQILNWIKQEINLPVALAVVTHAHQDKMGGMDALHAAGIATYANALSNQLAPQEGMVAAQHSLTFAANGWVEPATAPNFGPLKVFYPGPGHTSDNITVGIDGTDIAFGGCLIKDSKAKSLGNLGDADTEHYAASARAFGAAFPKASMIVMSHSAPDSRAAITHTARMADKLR
Procedure, shortened: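 Nitrocefin hydrolysis (50 uM substrate stock) by NDM-1, 2 nM final, was followed by 485 nm absorbance after compound preincubation; buffer was 50 mM HEPES pH 7.0, 1 uM ZnSO4, 0.01% Tween20.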

[4] = Quantitative High-Throughput drug screen in 47 multiple myeloma cell lines against the NCATS MIPE library collection: FR4_PLB cell viability assay (AID 1918924; also: nearly all actives have a fitted effect of over 35% in size; also: potency is read from the fitted curve at half-maximal effect)
Procedure, shortened: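 Approved and investigational drugs from MIPE 4.0 were added by pin tool to 500 cells per well. After 48 hours at 37C, ATP-based CellTiter-Glo luminescence indicated remaining viability.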

[5] = Quantitative High-Throughput drug screen in 47 multiple myeloma cell lines against the NCATS MIPE library collection: Delta47_JCRB cell viability assay (AID 1918925; also: nearly all actives have a fitted effect of over 45% in size; also: potency is read from the fitted curve at half-maximal effect)
Procedure, shortened: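 Steps: seed 500 cells per well; pin-transfer MIPE 4.0 library; incubate 48 h at 37C, 5% CO2, humidified; add CellTiter-Glo, 5 min room temperature; read luminescence.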

[6] = molecular target: Luciferin 4-monooxygenase (Photinus pyralis) (UniProt P08659); assay: Primary firefly luciferase (FLuc) qHTS assay for identification of artifact compounds. (AID 1845220); details: outcome: dose series up to 54.1 µM unless noted; also: nearly all actives have a fitted effect of over 60% in size
Procedure, shortened: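 FLuc 10 nM; luciferin 10 uM; ATP 10 uM; Tris-acetate pH 7.6, Mg-acetate 10 mM; 15 min RT preincubation; 5 min reaction; luminescence.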

[7] = tested on: Nanoluciferase (engineered Oplophorus gracilirostris luciferase); assay: Primary Nanoluciferase (NLuc) qHTS assay for identification of artifact compounds. (AID 1845222);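 also: NLuc secreted into diluted conditioned medium of S16 cells; series mostly up to about 54 µM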
Procedure, shortened: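 NLuc from S16 cell medium (1:55) plus test compounds, 15 min, room temperature. Luminescence after Nano-Glo (1:100) addition, 5 min.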

C=CCC1=C(C)C(OC(=O)C2C(C=C(C)C)C2(C)C)CC1=O (stereo not drawn)
Potency [1]: inactive
Potency [2]: inactive

COc1cc(C(O)CN)ccc1O (stereo not drawn)
outcome [3]: inactive
Potency [2]: inactive

CCCN(CCC)[C@@H]1CCc2ccc(O)cc2C1
outcome [3]: inactive
Potency [2]: inactive

CC1=NN=C(c2ccc(N)cc2)c2cc3c(cc2C1)OCO3
outcome [3]: inactive
Potency [2]: inactive
Potency [4]: inactive
Potency [5]: inactive

NC(=O)CN1CC(O)CC1=O (stereo not drawn)
outcome [3]: inactive
Potency [2]: inactive

CN(C)NC(=O)CCC(=O)O
Potency [1]: inactive
Potency [2]: inactive

COC(=O)[C@@H](N)CCCN=C(N)N[N+](=O)[O-]
outcome [3]: inactive
Potency [1]: inactive
Potency [2]: inactive
Potency [4]: inactive
Potency [5]: inactive

CCCCc1ccc(C(=O)O)nc1
outcome [3]: inactive
Potency [2]: inactive

COc1ccc2c(c[n+](C)c3c4cc5c(cc4ccc23)OCO5)c1OC
outcome [3]: inactive
Potency [1]: inactive
Potency [2]: inactive
Potency [5]: 9.35 µM (active)

CCC(=O)O[C@@H]1C=C2CCC3C(CCC4(C)C3CC[C@@H]4OC(=O)CC)C2CC1 (stereo partly drawn)
Potency [1]: inactive
Potency [2]: inactive

O=c1cccc2n1CC1CNC[C@H]2C1
Potency [1]: inactive
Potency [2]: inactive
Potency [4]: inactive

COCC1(CO)C(=O)C2CCN1CC2 (stereo not drawn)
Potency [1]: inactive
Potency [2]: inactive

Cc1cc(O)ccc1Cl
Potency [1]: inactive
Potency [2]: inactive

Cc1ccccc1-n1c(Cn2cnc3c(N)ncnc32)nc2cccc(C)c2c1=O
Potency [1]: inactive
Potency [2]: inactive
outcome [6]: inactive
outcome [7]: inactive
Potency [4]: 6.62 µM (active)
Potency [5]: 0.105 µM (active)

CSCC[C@@H](NC(=O)[C@@H](Cc1ccccc1)NC(=O)CNC(=O)CNC(=O)[C@@H](N)Cc1ccc(O)cc1)C(=O)O
Potency [1]: inactive
Potency [2]: inactive
Potency [4]: inactive
Potency [5]: inactive

C[C@](O)(COc1ccc(C#N)cc1)C(=O)Nc1ccc(C#N)c(C(F)(F)F)c1
Potency [1]: inactive
Potency [2]: inactive

O=c1[nH]c2ccccc2n1C1CCN(Cc2ccc(-c3[nH]c4cc5ncnc5cc4nc3-c3ccccc3)cc2)CC1
Potency [1]: inactive
Potency [5]: 1.87 µM (active)

O=C(Oc1ccc([N+](=O)[O-])cc1)N1CCN(Cc2cccc(Oc3ccccc3)c2)CC1
Potency [1]: inactive
Potency [2]: inactive
outcome [6]: inactive
outcome [7]: inactive

CCN1CCN(C(=O)Cc2ccc(Nc3ncc(F)c(Nc4ccc(C(=O)Nc5ccccc5Cl)cc4)n3)cc2)CC1
Potency [1]: inactive
Potency [2]: inactive
outcome [6]: inactive
outcome [7]: inactive
Potency [5]: 1.32 µM (active)

C[C@]12CC[C@@H]3[C@@H](CCC4=CC(=O)CC[C@@H]43)[C@@H]1CC[C@@H]2OC(=O)CCc1ccccc1
Potency [1]: inactive
Potency [2]: inactive

CCNC(=O)CC1N=C(c2ccc(Cl)cc2)c2cc(OC)ccc2-n2c(C)nnc21 (stereo not drawn)
Potency [1]: inactive
Potency [2]: inactive
outcome [6]: inactive
outcome [7]: inactive
Potency [5]: 6.62 µM (active)

CCc1c(C(=O)C(N)=O)c2c(OCC(=O)O)cccc2n1Cc1ccccc1
Potency [1]: inactive
Potency [2]: inactive
outcome [6]: inactive
outcome [7]: inactive
Potency [5]: inactive

COc1cc([C@@H]2c3cc4c(cc3[C@@H](O)C3COC(=O)C32)OCO4)cc(OC)c1O (stereo partly drawn)
Potency [1]: inactive
Potency [2]: inactive
Potency [4]: 0.0066 µM (active)
Potency [5]: 0.0264 µM (active)

CN(C)[C@@H]1C(=O)C(C(N)=O)=C(O)[C@@]2(O)C(=O)C3=C(O)c4c(O)cccc4[C@@](C)(O)[C@H]3[C@H](O)[C@@H]12
Potency [1]: inactive
Potency [2]: inactive
Potency [4]: inactive

C#CC1(O)CCC2C3CCC4=CC(=O)CCC4(C)C3CCC21C (stereo not drawn)
Potency [1]: inactive
Potency [2]: inactive
Potency [5]: inactive

CCOP(=O)(OCC)C(C)NC(=O)N(CCCl)N=O (stereo not drawn)
Potency [1]: inactive
Potency [2]: inactive
Potency [4]: inactive
Potency [5]: inactive

CC1(N2CCC(n3c([C@@H]4CCCNC4)nc4ccccc43)CC2)CCCCCCC1
Potency [1]: inactive
Potency [2]: inactive
outcome [6]: inactive
outcome [7]: inactive
Potency [4]: 23.5 µM (active)
Potency [5]: 13.2 µM (active)

CC(C)[C@]12O[C@H]1[C@@H]1O[C@]13[C@]1(O[C@H]1C[C@H]1C4=C(CC[C@@]13C)C(=O)OC4)[C@@H]2O
Potency [1]: inactive
Potency [2]: inactive
outcome [6]: inactive
outcome [7]: inactive

CCOC(=O)c1c(C(C#N)=CN)c2ccc(Cl)c(Cl)c2n1C
Potency [1]: inactive
Potency [2]: inactive
Potency [4]: inactive
Potency [5]: inactive

C[C@]12CC[C@H]3[C@@H](CCC4=CC(=O)CC[C@@]43C)[C@H]1CC[C@H]2OC(=O)CCC1CCCC1
Potency [1]: inactive
Potency [2]: inactive
Potency [4]: inactive
Potency [5]: inactive

Cc1c(C(=O)Nc2cccc(C(F)(F)F)c2)cc(-c2ccccc2)n1CCCN1CCOCC1
Potency [1]: inactive
Potency [2]: inactive
outcome [6]: inactive
outcome [7]: inactive
Potency [4]: 23.5 µM (active)
Potency [5]: 16.6 µM (active)

O=C(N[C@@H](COc1ccc2[nH]c(=O)[nH]c2c1)c1ccccc1)c1cccn(Cc2ccc(F)c(F)c2)c1=O
Potency [1]: inactive
outcome [6]: inactive
outcome [7]: inactive
Potency [5]: 20.9 µM (active)

CC(=O)N(C)c1cccc(-c2ccnc3c(C(=O)c4cccs4)cnn23)c1
Potency [1]: inactive
outcome [6]: inactive
outcome [7]: inactive
Potency [4]: inactive

CCCC[N+]1(C)[C@H]2CC(OC(=O)[C@H](CO)c3ccccc3)C[C@H]1[C@H]1O[C@H]12 (stereo partly drawn)
Potency [1]: inactive
Potency [2]: inactive
Potency [5]: inactive

COc1ccc(N(C(=O)Oc2c(C)cccc2C)c2ccnc(Nc3ccc(N4CCN(C)CC4)cc3)n2)c(OC)c1
Potency [1]: inactive
Potency [2]: inactive
outcome [6]: inactive
outcome [7]: inactive
Potency [4]: 2.64 µM (active)
Potency [5]: 4.18 µM (active)

CN[C@@H]1Cc2cccc3[nH]c(=O)n(c23)C1
Potency [1]: inactive
Potency [2]: inactive
Potency [4]: 11.8 µM (active)
Potency [5]: inactive
